# Screens as filed in PubChem BioAssay.
# hcDAF-12 act = activates DAF-12 receptor from parasite H. contortus | HEK293 hcDAF-12 lit1-tk-luc reporter, luminescence; 0% DMSO, 100% Δ7-dafachronic acid | activation, % at 6.8 µM | 370,000 compounds, 1.4% hits;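 active = activation above the mean of all tested compounds plus 3 SD, cut at about 5.5% in these data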;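 also: 100% = response to 3 µM Δ7-dafachronic acid high control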
# AHR act = activates the human aryl hydrocarbon receptor. AHR-responsive luciferase reporter cells, luminescence. 320,000 compounds, 2.5% hits. P35869. activation, % at 5 µM; in the data active = activation above about 47%;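 also: 0% = vehicle wells and 100% = reference agonist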
# DAX1 inh-1 = inhibitors of human orphan nuclear receptor DAX1 (NR0B1); P51843; HEK293 Gal4-DAX1 luciferase reporter, luminescence; inhibition, % at 6.75 µM; 340,000 compounds, 0.99% hits; AID 504766;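 active = inhibition above the mean over all tested compounds plus 3 SD, cut at about 4.2% in these data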;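 also: 0% = DAX1-transfected cells with DMSO and 100% = empty-vector control cells with DMSO; inhibition shows as a rise in luminescence from relieved DAX1 repression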
# Target sequence (P51843 207-470 limits assumed): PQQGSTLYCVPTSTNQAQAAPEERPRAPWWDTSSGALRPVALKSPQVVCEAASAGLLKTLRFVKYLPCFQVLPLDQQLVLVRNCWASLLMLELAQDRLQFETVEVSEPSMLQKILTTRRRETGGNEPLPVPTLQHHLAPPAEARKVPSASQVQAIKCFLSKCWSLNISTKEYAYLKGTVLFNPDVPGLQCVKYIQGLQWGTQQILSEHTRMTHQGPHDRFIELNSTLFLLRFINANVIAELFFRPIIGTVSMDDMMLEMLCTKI
# ssDAF-12 act = S. stercoralis DAF-12 activation, primary screen. 370,000 compounds, 1% hits. activation, % at 6.8 µM. HEK293 ssDAF-12/GRIP1 lit1-tk-luc reporter, luminescence; % of 3 µM dafachronic acid response;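 active = activation above the mean over all tested compounds plus 3 SD, cut at about 0.9% in these data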;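 also: 0% = DMSO-only wells and 100% = 3 µM delta7-dafachronic acid wells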
# DAX1 inh-2 = blocks DAX1 repression of SF-1 activated StAR promoter | HEK293T StAR-luciferase reporter, SF-1/DAX-1 repression relief | inhibition, % at 6.8 µM | 370,000 compounds, 1.1% hits | AID 652010;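 active = inhibition above the mean over all tested compounds plus 3 SD, cut at about 3.6% in these data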;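 also: 0% = DAX-1 cells with DMSO and 100% = cells lacking DAX-1 with DMSO; higher inhibition means more luminescence from relief of DAX-1 repression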
# hgDAF-12 ag = hgDAF-12 agonism, primary luciferase screen; HEK293 GAL4-hgDAF12 UAS-luciferase reporter, agonist luminescence; normalized to butyrate control; activation, % at 6.8 µM; 370,000 compounds, 1.8% hits; AID 687014;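 active = activation above a cutoff set at the mean of all screened compounds plus 3 SD, cut at about 10% in these data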;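 also: 0% = DMSO wells and 100% = sodium butyrate wells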
# hgDAF12 ag = confirmation of H. glycines DAF-12 agonists | shares compounds with hgDAF-12 ag | HEK293 GAL4-hgDAF12 luciferase reporter, agonist mode; percent of butyrate response | activation, % at 6.8 µM | 3,300 compounds, 80% hits | AID 743050;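 active = mean activation over triplicate wells above the hit cutoff derived from the earlier primary screen, cut at about 11% in these data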;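 also: 0% = DMSO low control and 100% = 2 mM sodium butyrate high control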
# LXR ag 2 = LXR-beta agonism as DAF-12 counter-screen; shares compounds with hgDAF-12 ag; HEK293 Gal4-LXR luciferase reporter, 24 h; activation, % at 6.8 µM; 3,300 tested, under 10 active; AID 743051;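 active = mean activation of the triplicate above a set limit carried over from the primary screen, none filed active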
# Active calls of the source: *; . = no result shown. An excerpt weighted towards active compounds, which were near 5.7% of everything screened.
SMILES,hcDAF-12 act,AHR act,DAX1 inh-1,ssDAF-12 act,DAX1 inh-2,hgDAF-12 ag,hgDAF12 ag,LXR ag 2
Cc1ccc(Nc2ncccc2C(N)=O)cc1[N+](=O)[O-],3,2,3,0,2,16*,14*,1
CSc1ccc(-c2cnc(N3CCC(C(N)=O)CC3)s2)cc1,3,.,.,1,.,21*,17*,1
CCOC(=O)N1CCN(C(=O)Nc2ccc3nc(C)sc3c2)CC1,1,-1,0,-1,0,-1,.,.
O=C1/C(=C\Nc2ccc(OC(F)(F)F)cc2)CCN1c1ncccn1,1,6,0,-1,1,2,.,.
C#CCC(NC(=O)c1ccc(C(F)(F)F)cc1)C(=O)NCCC (configuration not stated),1,2,2,-1,1,2,.,.
O=c1[nH]c2ccccc2nc1/C=C/c1ccc(O)cc1,-1,.,0,-1,0,14*,4,1
Cc1cccc(NC(=S)NCc2ccccn2)c1,-1,8,0,-1,2,1,.,.
Cc1ccc(NC(=O)c2scc3c2CCCC3)cc1,6.2*,26,4.6*,1,3,23*,15*,1
CN(C)c1cccc(/C=C2\CC3(OC(=O)c4ccccc4)CCCN2C3)c1 (configuration not stated),-1,.,.,-1,0,22*,0,0
O=C1CC(c2ccc(S(=O)(=O)NCCOc3ccccc3)cc2)CN1 (configuration not stated),-3,0,0,-1,0,-1,.,.
Nc1ncnc(N)c1N=Nc1ccccc1,-2,.,1,-2,1,0,.,.
CCOc1cc(/C=N/NC(=O)Nc2ccccc2)ccc1O,6.1*,15,0,3.8*,1,13*,11*,0
COc1ccc(NC(=O)C/C(C)=N/NC(=O)C(=O)NC(C)C)c(OC)c1,-1,3,0,-1,0,-2,.,.
C=C(C)CSc1nc2ncccc2[nH]1,-1,11,1,-1,0,-2,.,.
COc1cccc(-c2cn3nc(C)c(C)nc3n2)c1,3,10,1,1,2,15*,14*,1
Cc1ccc(NC(=O)Nc2nc3ccc(S(C)(=O)=O)cc3s2)cc1,-3,.,-1,-1,0,-2,.,.
CCn1nc2cc(C(=O)NCC34CC5CC(CC(C5)C3)C4)ccc2c1OC,0,3,-1,-1,0,-1,.,.
CSCc1cc(C(=O)NCCN2CCOCC2)c(N)s1,-1,.,.,-1,0,2,.,.
CCc1ccc2c(c1)[C@H]1OCC[C@H]1[C@@H](c1cccs1)N2,4,78*,-1,0,-2,14*,11*,0
CC(=O)Nc1ccc(N/C=C/C(=O)c2ccco2)cc1,0,2,2,-1,1,4,.,.
COc1ccc(/C=C/C(=O)NC2=NCCS2)c(OC)c1,5,.,.,-1,.,14*,15*,1
CSc1ccccc1C(=O)Nc1cccc(N(C)S(C)(=O)=O)c1,-2,6,1,-1,0,-1,.,.
COc1ccc(N2Cc3ccccc3C2=O)cc1,4,2,-1,0,2,21*,16*,1
C/C(=N/NC(=O)c1ccccc1)c1ccc(NC(=O)C(F)(F)F)cc1,4,8,2,0,2,14*,5,0
CN1CCN(/N=C/c2ccc(-c3ccccc3)cc2)CC1,2,-6,0,0,1,14*,12*,1
SMILES,hcDAF-12 act,AHR act,DAX1 inh-1,ssDAF-12 act,DAX1 inh-2,hgDAF-12 ag,hgDAF12 ag,LXR ag 2
COc1ccccc1-n1c(-c2cccnc2)n[nH]c1=S,-2,-2,0,-2,0,-1,.,.
Cn1nccc1C(=O)N1CCN(c2ccc(F)cc2)CC1,-2,-1,0,0,0,1,.,.
CC(C)Cc1nnc(NC(=O)Nc2ccccc2)s1,2,17,0,-2,2,21*,14*,0
O=C(N/N=C\c1ccc2c(c1)OCO2)c1ccco1,2,31,4,1,3,14*,12*,1
Cc1ccccc1OCCNC(=O)c1ccc2ccccc2n1,2,10,3,0,3,15*,12*,1
N#CC1CC(c2ccccc2)Nc2cc(Cl)ccc2N1 (configuration not stated),6.0*,25,-2,1,0,20*,13*,0
CCCCCC1NC(=O)NC1CCCCCC(=O)O (configuration not stated),0,-1,-1,-2,0,1,.,.
Cc1ccc(/C=C/C(=O)NC(=S)N2CCN(C)CC2)cc1,-2,0,-1,-1,0,-1,.,.
O=S(c1ccccc1)C(c1ccccc1)c1ccccc1 (configuration not stated),-2,.,-1,-1,-1,1,.,.
c1cncc(-c2nc(-c3ccc4c(c3)OCCO4)cs2)c1,5.8*,4,4.6*,0,1,15*,16*,1
COc1ccc(NC(=O)c2cc3ccc(O)cc3o/c2=N\O)cc1,5.7*,-9,0,1,3,18*,15*,1
CCCC(=O)NC(=S)Nc1cccc(C(C)=O)c1,-2,6,0,-1,0,-1,.,.
Cc1ccsc1/C=N/NC(=O)c1sccc1C,7.2*,48*,3,1.6*,3.7*,13*,18*,1
Cc1cccc(NS(=O)(=O)c2csc(C(N)=O)c2)c1,-2,2,1,-1,-1,-2,.,.
O=C(O)c1ccc(NC(=O)C2C3CCC(O3)C2C(=O)O)cc1 (configuration not stated),6.0*,0,1,1.4*,1,14*,3,0
O=C1c2ccccc2CN1CCSC(=S)N1CCOCC1,4,9,3,0,3,16*,16*,1
COc1cc(/C=C2/C(=O)N(c3ccc(Br)cc3)N=C2C)cc(OC)c1OC,.,.,-1,.,.,.,.,.
O=C(CSc1n[nH]c(-c2ccco2)n1)Nc1ccc(F)cc1,0,0,-1,-1,-1,-2,.,.
COc1ccc(C(=O)Nc2ccc(/C(C)=N/NC(=O)c3ccncc3)cc2)cc1,1,9,1,0,1,9,.,.
COc1ccc(CCNC(=O)Cn2cnc3c(cnn3C(C)(C)C)c2=O)cc1OC,0,-3,0,-1,-1,-1,.,.
